The record followed here is PubChem BioAssay AID1814 (Broad Institute, 2009).

Hit rate of the full screen: of about 300,000 compounds, about 22,000 (7.3%) were called active. About 2% were inconclusive and are not listed. The sample as a whole holds a higher share of actives than the screen did. Values without a mark were called inactive. Cut-off read from the data, not from the text of the source: active = activity score below about -60%; inconclusive = mostly about -28% to -61%; inactive = positive scores.

The nature of this test: Activators working through SNCA 5'UTR binding (MLPCN) (AID 1814). The conditions noted are these: alpha-synuclein 5'UTR reporter, activators screen; active compounds read low; tested at 7.5 µM.
Turning to `O=C(NCCCN1CCOCC1)c1cc(-c2ccccc2F)no1`, the activity score is -121% (active).

As for `CCCOc1ccc(-c2nc(N)n[nH]2)cc1`, the activity score was -93.7% (active).

On to `NS(=O)(=O)c1ccccc1NC(=O)c1c(O)c2ccccc2[nH]c1=O`, for which the activity score is -64.6% (active).

With `Cc1ccc(C2CC(c3cccc(NS(C)(=O)=O)c3)=NN2S(C)(=O)=O)cc1` (stereo not given), the activity score was -70.6% (active).

On to `CC12CCC(C(=O)N(NC(=O)c3ccccc3O)C1=O)C2(C)C` (stereo not given), for which the activity score is 67.6%.

As to `Cc1ccc(-c2cc(=O)c3ccc(F)cc3[nH]2)cc1`, the activity score is -68.9% (active).

`O=C(Nc1cccc(Br)c1)c1ccc2snnc2c1`: the activity score was -93% (active).

`COc1ccc(C(=S)Nc2ccccc2)cc1`: the activity score was -134% (active).

For the compound `COc1cc(/C=N/O)ccc1OCc1ccc([N+](=O)[O-])cc1`, the activity score was -86.3% (active).

Take `COC(=O)c1c(NC(=O)COc2ccc(Cl)cc2Cl)sc2c1CC(C)(C)NC2(C)C`: the activity score was 102%.

For the compound `Cc1ccc(NC(=O)c2cc(-c3ccccc3O)n[nH]2)cc1C`, the activity score was -129% (active).

For `Cc1ccnc(NC(=O)c2ccc(Cl)c([N+](=O)[O-])c2)c1`, the activity score is -78.7% (active).

On to `CC(C)(C)c1ccc(NC(=O)NCc2ccco2)cc1`, for which the activity score is -123% (active).

For `COc1ccc(-n2ncc3c(N4CCc5ccccc54)ncnc32)cc1`, the activity score is -240% (active).

As to `COC(=O)CCNc1ccc2c(c1)OCCO2`, the activity score is -62.2% (active).

`CCCCC(O)(CCCC)C(=O)NN(C(=O)CCl)c1ccccc1`: the activity score was -67.8% (active).

As for `O=C(/C=C/c1ccc(N2CCOCC2)cc1)c1ccccc1`, the activity score is -152% (active).

For `COc1cc2ccccc2cc1C(=O)Nc1ccccc1C`, the activity score is -118% (active).

For `CC(C)(C)NC(=O)Cn1nnc(-c2ccccc2Cl)n1`, the activity score is -117% (active).

`Cc1ccc(C(=O)Nc2nnc(-c3cccs3)s2)cc1C`: the activity score was -218% (active).

For the compound `Cn1nc(C(F)(F)F)cc1-c1ccc(/C=C(\C#N)C(=O)c2cccc(C(F)(F)F)c2)s1`, the activity score was -76.5% (active).

For the compound `Cc1ccc(Oc2nc(-c3ccccn3)nc3ccccc23)cc1`, the activity score is -92.6% (active).

As to `O=C(CSCc1ccccc1)N1CCc2ccccc21`, the activity score was -92.8% (active).

Turning to `COc1ccc(/C=N/OCc2ccccc2C#N)c(OC)c1`, the activity score was -182% (active).

On to `C/C(=N\NS(=O)(=O)c1ccc(Cl)cc1)c1ccc(NC(=O)c2ccco2)cc1`, for which the activity score is -87.4% (active).

On to `CCn1c(/C=C/c2ccc([N+](=O)[O-])o2)nc2ccccc2c1=O`, for which the activity score is -353% (active).

With `Cc1nonc1NC(=O)c1oc2ccccc2c1C`, the activity score is -127% (active).

For `CSc1ccccc1NC(=O)c1ccc2c(c1)CCN2S(C)(=O)=O`, the activity score is -66.1% (active).

As to `CCc1cc(C(N)=O)c(NC(=O)c2ccc(OC)cc2)s1`, the activity score was -174% (active).

Consider `Brc1ccc(-c2noc(-c3ccccc3)n2)o1`, for which the activity score was -80.6% (active).

With `Cc1ccc(-c2csc(NC(=O)C3=COCCO3)n2)cc1C`, the activity score was -176% (active).

As to `Cc1ccc(NC(=O)C2CC2c2ccccc2)cc1` (stereo not given), the activity score is -65.1% (active).

For the compound `CN(C)S(=O)(=O)N1CCC(Oc2cccc(C(=O)NCCCC3CCCC3)c2)CC1`, the activity score is -70.6% (active).

In the case of `Cc1sc2ncnc(Sc3nc4ccccc4s3)c2c1C`, the activity score was -71% (active).

In the case of `CCOc1ccc2nc(N(CCCN(C)C)C(=O)c3ccc(C(=O)c4ccccc4)cc3)sc2c1`, the activity score is 90.2%.

For the compound `Cc1cccc(NC(=O)Cc2ccc(Br)cc2)n1`, the activity score is -90.2% (active).

Regarding `O=C(O)c1ccccc1CSc1nc2ccccc2s1`, the activity score is -62.9% (active).

For the compound `Cc1ccc(OC(=O)c2c(C)nn(-c3ccccc3)c2C)cc1`, the activity score was -131% (active).

Consider `COc1ccc2nc(Nc3nc(-c4ccncc4)cs3)sc2c1`, for which the activity score was -122% (active).

Regarding `Cc1ccnc(Nc2nc3ccccc3s2)n1`, the activity score is -81.3% (active).

Consider `CCc1c(C)nc2cc(-c3cccs3)[nH]n2c1=O`, for which the activity score is -81% (active).

In the case of `CCCn1c(C)cc(/C=C(\C#N)C(=O)OCC(=O)Nc2cc(OC)c(OC)c(OC)c2)c1C`, the activity score is -103% (active).

With `Cc1ccc(Oc2cnn(-c3ccccc3)c(=O)c2Br)cc1`, the activity score was -78.5% (active).

`CNS(=O)(=O)c1ccc(NC(=O)Nc2ccc3c(c2)OCO3)cc1`: the activity score is -63.6% (active).

On to `C=CCN(C(=O)Nc1ccc2oc(C)nc2c1)c1ccccc1`, for which the activity score was -65.8% (active).

With `CCOc1ccc(NS(=O)(=O)c2ccc(C)c(C(N)=O)c2)cc1`, the activity score was -72.9% (active).

As for `Cn1c(=NC(=O)c2cnccn2)sc2ccccc21`, the activity score was -97.9% (active).

On to `COc1cccc(OCc2cc(C(=O)N3CCN(C(=O)c4ccco4)CC3)no2)c1`, for which the activity score was -121% (active).

For the compound `COc1ccc(Nc2cc(C)nc(-n3nc(C)cc3C)n2)cc1`, the activity score is 92.8%.

As to `O=C(Cc1ccc(Br)cc1)N1CCN(c2ccccn2)CC1`, the activity score was -73.7% (active).

In the case of `CC(C)n1c(=O)[nH]c2cc(C(=O)Nc3ccccc3)ccc21`, the activity score was -119% (active).

On to `C=CCc1c(C)nc2cc(-c3ccccc3)[nH]n2c1=O`, for which the activity score is -102% (active).

As for `CCOC(=O)/C(C#N)=C/c1ccc(N2CCCCC2)cc1`, the activity score is -72.9% (active).

Take `C/C(=N\Nc1ncc(Cl)cc1Cl)c1cccs1`: the activity score is -91.6% (active).

For `Cc1ccc(-c2cc(C(=O)NCc3cn(C)nc3C)c3cc(Br)ccc3n2)cc1`, the activity score is -87.5% (active).

For the compound `CCC(C)c1ccc(NC(=S)NCc2ccccn2)cc1` (stereo not given), the activity score is -123% (active).

For the compound `Oc1ccc(/C=N/Nc2ccc(C(F)(F)F)cn2)cc1O`, the activity score is -195% (active).

With `Cc1nc(-c2ccccc2)sc1C(=O)/C=C/N(C)C`, the activity score is -76.2% (active).

With `Cc1ccc(Nc2nc(-c3ccc(O)cc3O)cs2)nc1`, the activity score is -189% (active).

In the case of `C/C(=C\C(=O)c1cccnc1)Nc1ccc(C)c(C)c1`, the activity score is -88.7% (active).

Consider `Cc1noc(C)c1CCC(=O)N1CCCC(CO)(Cc2ccccc2)C1` (stereo not given), for which the activity score is -110% (active).

`CC1(C)C2CC=C(/C=N/NC(=O)c3ccc(Cl)cc3)C1C2` (stereo not given): the activity score is -63.4% (active).

As for `COC(=O)c1ccc(CNC(=O)c2ccc3oc(C(C)C)nc3c2)cc1`, the activity score is -95.9% (active).

As to `Cc1ccc2nc(-c3ccncc3)cc(C(=O)Nc3ccc(OC(F)F)cc3)c2c1`, the activity score is 67.6%.

As for `COc1ccc2nc(Nc3nc4cc5c(cc4s3)OCCO5)sc2c1`, the activity score is -103% (active).

Take `Clc1ccc(-c2cc(-c3ccccn3)on2)c(Cl)c1`: the activity score is 108%.

As to `CCOC(=O)c1sc(-c2cccc([N+](=O)[O-])c2)cc1N`, the activity score is -129% (active).

Consider `CSC(=S)N/N=C/c1c[nH]c2ccccc12`, for which the activity score was -107% (active).

For the compound `O=C1/C(=C\Nc2ccccc2)CCN1c1ncccn1`, the activity score is -99.5% (active).

As for `CS(=O)(=O)Nc1ccc(C2=NN(S(C)(=O)=O)C(c3cccs3)C2)cc1` (stereo not given), the activity score is -69.5% (active).

For the compound `CC(C)(C)c1ccc(C(=O)CSc2ncn[nH]2)cc1`, the activity score is -158% (active).

Turning to `Cn1c(SCc2c(F)cccc2Cl)nnc1-c1cnccn1`, the activity score is -126% (active).

With `O=C(c1ccc(F)cc1)n1c(=S)nc2ccccn21`, the activity score was -171% (active).

Regarding `Cc1cc(=O)oc2cc(OCC3CC(c4ccccc4Cl)=NO3)ccc12` (stereo not given), the activity score is -132% (active).

As to `Cc1nc2ccccc2nc(=O)c1NNc1ccc([N+](=O)[O-])cc1`, the activity score is -109% (active).

For the compound `COc1ccc(Cc2n[nH]c(=S)n2NC(=O)Nc2ccc(C)cc2)cc1`, the activity score was -75.9% (active).

Take `C=CCOc1ccc(/C=C2\SC(=S)N(CCC(=O)O)C2=O)cc1`: the activity score was 80%.

As for `Nc1ccc(C(=O)Nc2ccccc2N)cc1`, the activity score is -714% (active).

On to `Cc1nn2cc(-c3ccc(Cl)cc3)cnc2c1Br`, for which the activity score is -110% (active).

Turning to `CCCC(=O)Nc1ccc2c(c1)nc1n2CCSC1`, the activity score is -94.7% (active).

As for `CC(Sc1nc2cc(Cl)ccc2s1)C(=O)Nc1ccc2c(c1)OCO2` (stereo not given), the activity score was -117% (active).

As to `Cc1cccc(-c2noc(-c3ccc(F)cc3)n2)c1`, the activity score is -101% (active).

Regarding `CCOc1ccc(C2c3[nH]c4ccccc4c3CCN2Cc2cn(CC)nc2C)cc1` (stereo not given), the activity score was -101% (active).

On to `Cc1c(C(=O)N2CCCc3ccccc32)oc2ccccc12`, for which the activity score was -96.2% (active).

Regarding `CN(C)CCCN(C(=O)c1ccc(S(=O)(=O)N2CCCc3ccccc32)cc1)c1nc2ccc(F)cc2s1`, the activity score is 74.2%.

With `O=C(CCSc1ccccc1)N1CCN(c2ccccc2F)CC1`, the activity score is -115% (active).

Turning to `CC(C)n1cnc2c(Nc3cccc(Cl)c3)nc(N(CCO)CCCO)nc21`, the activity score was 64.7%.

Regarding `CC(=O)NCC(=O)N1CCC(n2nccc2NC(=O)CCCc2ccccc2)CC1`, the activity score is -67.3% (active).

With `CCC(=O)Oc1cccc(C(=O)Nc2ccc(-c3nnc(-c4ccco4)o3)cc2)c1`, the activity score was -227% (active).

`CC(C)c1ccc(Nc2ncccc2C#N)cc1`: the activity score is -111% (active).

In the case of `CS(=O)(=O)C1=NN2C(=N)/C(=C\c3ccc(OCCOc4ccccc4)cc3)C(=O)N=C2S1`, the activity score was -73.6% (active).

Regarding `CCOC(=O)c1c(Cc2ccc(Cl)cc2)c[nH]c1C`, the activity score was -90.9% (active).

Consider `O=C(Nc1nnc(-c2ccccc2F)s1)c1ccccc1F`, for which the activity score is -172% (active).

For `COc1ccc(C(=O)O/N=C(\N)c2ccccn2)cc1[N+](=O)[O-]`, the activity score is -177% (active).

Regarding `CCc1ccc(NC2Nc3cc(C)nn3S2)cc1` (stereo not given), the activity score is -79.3% (active).

As to `COc1cccc2[nH]c(C(=O)NCCc3ccccc3)cc12`, the activity score is -162% (active).

In the case of `N#Cc1ccccc1NC(=O)c1ccc2c(c1)OCO2`, the activity score was -87.9% (active).

For `Cc1c(C(=O)Nc2ccccc2)sc2nc3n(c(=O)c12)CCCCC3`, the activity score is -136% (active).

`CC(=NCc1ccco1)c1c(C(F)(F)F)[nH]n(-c2nc3ccccc3s2)c1=O`: the activity score is -117% (active).

On to `COc1ccccc1-c1nnc(-c2ccc(F)cc2)o1`, for which the activity score is -122% (active).

With `C=CCNc1cnn(-c2ccc(C)cc2)c(=O)c1Cl`, the activity score is -80.9% (active).

Regarding `CC1CCc2sc3nc(N4CCN(CCO)CC4)n4ncnc4c3c2C1` (stereo not given), the activity score is -73.1% (active).

Consider `Fc1cccc(Cl)c1CSc1ccc(-c2ccco2)nn1`, for which the activity score is -172% (active).

As to `S=C(Nc1cccc(Cl)c1)Nc1ccc2cn[nH]c2c1`, the activity score is -89.3% (active).

As for `CC(C)(C)c1ccc(/C=C/C(=O)Nc2ncccn2)cc1`, the activity score is -155% (active).
